Compound activity from PubChem BioAssay.
Compounds with a hit are over-represented: about 4.1% of the library has one in this group of screens.
UHRF1 MBD2 ctr = UHRF1 methylated DNA binding inhibitors, primary screen, counter-screen for MBD2 inhibitor project, biochemical, TR-FRET, human UHRF1, single concentration. E3 ubiquitin-protein ligase UHRF1 (Homo sapiens), Q96T88. UHRF1 binding to methylated oligo. inhibition, % at 4.4 µM. actives 0.75% (n = 370,000); in the data active means inhibition above about 21%;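 further: UHRF1 SRA domain binding a hemimethylated CpG hairpin DNA probe; 0% = median of test compound wells and 100% = reference inhibitor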
MBD2 inh = inhibitors of MBD2 binding to methylated DNA, primary screen, biochemical, TR-FRET, DNA-binding domain, human; actives 0.31% (n = 370,000); MBD2 binding to methylated oligonucleotide; inhibition, % at 4.4 µM; in the data active means inhibition above about 13%
LEDGF integ inh = blockers of LEDGF/p75-dependent integrase strand transfer – biochemical, TR-FRET, high throughput, primary screen; HIV-1 integrase (with human LEDGF/p75); actives 0.64% (n = 370,000); inhibition, % at 3.7 µM; AID 743269, 2014; TR-FRET IN-LEDGF/p75 DNA integration, Eu/Cy5;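 active means inhibition above the screen-wide mean plus 3 SD, cut at about 13% in these data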;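 further: signal is the Cy5 over europium emission ratio at 671 and 618 nm; 0% = plate median of compound wells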
PRMT1 inh = PRMT1 methyltransferase inhibitors, primary screen, biochemical, fluorescence polarization | recombinant PRMT1, activity-based probe fluorescence polarization | actives 1.3% (n = 370,000) | Protein arginine N-methyltransferase 1 (Homo sapiens), Q99873 | inhibition, % at 2.79 µM;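 active means inhibition above about 21% made by adding two undisclosed values, limit read from the data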
Target sequence (Q99873 whole entry, looked up): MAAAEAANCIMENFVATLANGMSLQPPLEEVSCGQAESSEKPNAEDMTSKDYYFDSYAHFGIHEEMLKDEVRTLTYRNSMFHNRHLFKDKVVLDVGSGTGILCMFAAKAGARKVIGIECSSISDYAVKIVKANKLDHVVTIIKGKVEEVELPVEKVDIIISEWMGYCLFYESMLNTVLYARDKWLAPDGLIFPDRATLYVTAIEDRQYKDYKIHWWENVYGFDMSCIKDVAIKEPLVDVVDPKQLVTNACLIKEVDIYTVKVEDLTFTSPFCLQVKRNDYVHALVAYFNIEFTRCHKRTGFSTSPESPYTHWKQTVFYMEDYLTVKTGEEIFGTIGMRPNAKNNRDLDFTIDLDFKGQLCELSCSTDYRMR
ABHD5-PLIN5 inh = ABHD5-PLIN5 interaction inhibitors, primary screen, cell lysate, split luciferase complementation, luminescence. Split G. princeps luciferase complementation, 4 h. actives 0.78% (n = 360,000). AID 602281, 2012. Perilipin-5 (Homo sapiens) + 1-acylglycerol-3-phosphate O-acyltransferase ABHD5 (Homo …. inhibition, % at 4 µM;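 active means inhibition above the mean inhibition across every tested compound plus 3 SD, cut at about 22% in these data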;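 further: 0% = DMSO only wells and the 100% control is not disclosed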
rCAG RNA binder = binders of r(CAG) RNA repeats, primary screen, biochemical, fluorescence | actives 1.3% (n = 370,000) | r(CAG) RNA repeat, TO-PRO-1 dye displacement fluorescence | inhibition, % at 3 µM;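 active means inhibition above the plate cutoff, the mean of all test compounds on that plate plus 3 SD, cut at about 35% in these data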;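 further: 0% = DMSO alone and 100% = 100 µM mitoxantrone as full dye displacement; higher means more dye released from RNA so lower well fluorescence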
rCAG binder conf = small molecules binding CAG repeat RNA – biochemical, fluorescence, confirmation; shares compounds with rCAG RNA binder; r(CAG) RNA repeat, TO-PRO-1 dye displacement fluorescence; inhibition, % at 3 µM; actives 70% (n = 4,300);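 active means inhibition above a per-plate cutoff, the mean inhibition of sample wells plus 3 SD, cut at about 35% in these data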;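 further: loss of TO-PRO-1 fluorescence as compound displaces dye from 1x1 AA loop RNA; 0% = DMSO only wells and 100% = 100 µM mitoxantrone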
DNA CAG counter = displacement of TO-PRO-1 from CAG DNA duplex, counter-screen for rCAG RNA repeat binder project, biochemical, fluorescence, TO-PRO-1 dye, d(CAG) DNA oligo; shares compounds with rCAG RNA binder; d(CAG) DNA oligo TO-PRO-1 dye displacement; inhibition, % at 3 µM; actives 94% (n = 4,300); AID 652068, 2013;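 active means inhibition above its plate's cutoff, the mean test-well inhibition plus 3 SD, cut at about 4.8% in these data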;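 further: 0% = DNA dye mix with DMSO and 100% = 100 µM mitoxantrone; hits displace the dye from DNA and so lower well fluorescence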
* marks the source's active call; other numbers are inactive results; · = no result shown.

SMILES	UHRF1 MBD2 ctr	MBD2 inh	LEDGF integ inh	PRMT1 inh	ABHD5-PLIN5 inh	rCAG RNA binder	rCAG binder conf	DNA CAG counter
CCCCN1CCN(C(=O)c2ccc(CNC(=O)c3cccc(Br)c3)cc2)CC1	-1.9	-2.4	3.7	-1.7	·	-0.3	·	·
C/C=C\C(=O)Nc1cccc(C2=NOC3(C2)C[C@@H](C(N)=O)N(C(=O)C2(C)CC2)C3)c1 (some centres not stated)	3.6	3.5	2.1	1.1	6.3	5.1	·	·
COC(=O)c1sc(-c2ccc(Cl)cc2)cc1NC(=O)c1ccccc1C(=O)O	2.3	2.9	6.0	0.1	-1.3	70.5*	80.0*	46.0*
CCOc1ccc(NS(=O)(=O)c2cc(NC(=O)c3ccc(C)cc3)ccc2Cl)cc1	0.9	0.6	1.5	-3.0	-6.3	18.1	·	·
Oc1c(Cl)cc(Cl)cc1C=Nc1ccc(N2CCOCC2)cc1	2.6	2.9	5.8	3.5	-1.5	-0.1	·	·
CCCCCCCC/C=C\CCCCCCCC(=O)NCCc1ccc(O)c(O)c1	1.9	2.1	-6.2	9.2	9.7	47.3*	20.7	7.2*
Cc1c(CCC(=O)N[C@@H](C)C(=O)O)c(=O)oc2c(C)c3oc4c(c3cc12)CCCC4	1.0	-4.5	1.9	-5.4	1.1	43.2*	39.5*	8.8*
Cc1cc(C)nc(NS(=O)(=O)c2ccc(NC(=O)CSc3nc(-c4ccccc4)c(C#N)c(=O)[nH]3)cc2)n1	0.9	-2.2	3.0	2.4	-4.9	45.1*	29.9	7.4*
COc1ccc(/C=C/C(=O)NC(=S)NNC(=O)c2c(-c3ccccc3)noc2C)cc1	-0.5	1.2	-2.0	-0.1	-1.8	12.0	·	·
O=C(NCc1ccccc1)[C@@H]1CCCN1C(=O)[C@H]1CCCN1C(=O)c1ccc(F)c(F)c1	-0.1	-2.2	0.2	-1.6	·	0.0	·	·
COc1ccccc1-n1c(C)c(C(=O)O)c2cc(OC)c3ccccc3c21	-1.1	-2.0	-2.1	1.8	-14.2	41.4*	25.7	5.6*
Cc1ccccc1S(=O)(=O)N1C(c2ccc(Cl)cc2)CC=C(C(=O)O)C1c1cccc(Cl)c1 (configuration not stated)	2.4	-0.3	3.0	-4.3	-5.3	83.6*	76.9*	40.4*
Cc1cccc(NC(=O)COC(=O)CNC(=O)C2CCCCC2)c1	-4.7	0.5	0.1	-2.1	-0.5	-3.5	·	·
Cc1ccc(NC(=O)CSc2nc(O)cc(=O)n2-c2ccc(C)cc2)cc1	-3.9	3.9	2.3	0.2	-5.6	41.8*	17.3	6.3*
Nc1ncnc2c1ncn2[C@@H]1O[C@H](C(=O)N[C@@H](CCc2ccccc2)C(=O)N2CCN(C(=O)N3CCOCC3)CC2)[C@@H](O)[C@H]1O	-1.3	-1.8	4.7	-1.9	·	1.8	·	·
Cc1[nH]nc2c1C(c1ccc(Br)cc1)N(Cc1ccccc1)C2=O (configuration not stated)	-1.9	-5.0	2.7	-2.4	·	2.8	·	·
CCOc1cc(/C=N/Nc2cccc(C(=O)O)c2)ccc1OC(=O)c1ccccc1	0.6	2.1	3.8	4.7	-6.7	36.0*	82.4*	50.7*
CCC(=O)N1CCc2cc(Br)c(S(=O)(=O)NCc3ccccc3OC)cc21	1.1	0.8	-1.7	0.0	·	6.2	·	·
Cn1cccc1/C=N/NC(=O)c1cccnc1	-4.3	-2.3	0.5	2.7	-0.3	0.9	·	·
CCOc1ccc(S(=O)(=O)Nc2cc(NS(=O)(=O)c3ccc(OCC)cc3)cc(C(=O)O)c2)cc1	0.6	4.0	-2.2	3.8	5.5	58.4*	60.2*	24.5*
Nc1[nH]c(C(=O)c2ccccc2)c(-c2ccccc2Br)c1C(=O)c1cccs1	-0.2	-1.4	4.2	-4.1	·	10.4	·	·
Cn1c2ccccc2c(=O)c2c(=O)n(Cc3ccco3)c(-c3ccc(F)cc3)nc21	-1.9	-0.5	-2.1	5.9	10.0	4.1	·	·
CCCCCC(=O)Nc1nc(C)c(-c2csc(Nc3cc(Cl)ccc3OC)n2)s1	-4.0	2.2	0.0	0.9	-1.3	39.5*	26.7	13.3*
Cc1noc(NS(=O)(=O)c2ccc(NC(=O)c3ccc(OC(C)C)cc3)cc2)c1C	-1.2	0.7	-1.4	2.7	0.4	43.9*	25.6	3.8
O=C(NC1CCCCN(Cc2cccc(Cl)c2)C1=O)c1cccc([N+](=O)[O-])c1 (configuration not stated)	-1.1	-0.9	-1.0	0.2	·	0.0	·	·
SMILES	UHRF1 MBD2 ctr	MBD2 inh	LEDGF integ inh	PRMT1 inh	ABHD5-PLIN5 inh	rCAG RNA binder	rCAG binder conf	DNA CAG counter
COc1cc([N+](=O)[O-])ccc1NC(=S)NNC(=O)CCC(=O)Nc1ccccc1Cl	-2.3	-2.4	-3.0	1.3	4.2	63.9*	48.6*	14.1*
C=CCOc1c(Br)cc(/C=N/Nc2ccc(C(=O)O)cc2)cc1OCC	-1.0	2.6	2.7	4.3	-2.0	83.3*	65.8*	26.1*
CCc1ccc(C(=O)/C=C/Nc2ccc(S(=O)(=O)Nc3onc(C)c3C)cc2)cc1	2.2	1.5	1.2	0.2	-2.0	56.9*	79.1*	36.7*
S=c1[nH]nc(-c2cccs2)n1/N=C/c1c(Cl)cccc1Cl	-5.5	1.6	1.6	19.2	-2.8	49.9*	43.8*	10.3*
Cc1cc(C)c(Nc2cc(S(=O)(=O)O)c(N)c3c2C(=O)c2ccccc2C3=O)c(C)c1	22.8*	1.5	-2.9	14.8	18.0	93.8*	93.4*	79.4*
Cc1c(Cc2ccccc2)c(=O)oc2cc(OCC(=O)NC(Cc3ccc(Cl)cc3)C(=O)O)ccc12 (configuration not stated)	0.9	-1.7	1.6	-3.2	-2.8	52.3*	66.0*	24.6*
